# PubChem BioAssay (NCATS)
# Results filed as inconclusive are left out. The source made the active and inactive calls. Calls come from the whole dose curve; as a rule, active = well fitted inhibition curve with a large enough effect; inconclusive = small, poorly fitted or top-dose-only effect; inactive = flat fitted curve, though single readings scatter.
# Test system: PC26
# Assay: qHTS profiling for inhibitors of Plasmodium falciparum proliferation (AID 504749);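 note: 0% = DMSO vehicle and full inhibition = artemisinin control; nearly all actives have a fitted effect of over 60% in size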
# Details: P. falciparum in erythrocytes, SYBR Green DNA, 72 h; series mostly up to 28.7 µM; activity, negative = inhibition: at the top concentration
# Summary of the method: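 SYBR Green fluorescence (ex 485 nm, em 535 nm) reports parasite DNA after 72 h compound exposure of infected red cells at 0.3% parasitemia, 2.5% hematocrit; signal normalized to 0.29 uM artemisinin and vehicle wells.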
row,SMILES,"activity, negative = inhibition"
1,FCOC(C(F)(F)F)C(F)(F)F,-3.66% (inactive)
2,C=Cc1ccc(S(=O)(=O)O)cc1,-0.193% (inactive)
3,CC12CCC(C[N+](C)(CCC[N+](C)(C)C)C1)C2(C)C (centres undefined),2.5% (inactive)
4,CC1CC(OC(=O)C(O)c2ccccc2)CC(C)(C)C1 (centres undefined),17.9% (inactive)
5,CC/C(=C(/CC)c1ccc(OP(=O)(O)O)cc1)c1ccc(OP(=O)(O)O)cc1,14.1% (inactive)
6,O=C(NNCNNC(=O)c1ccncc1)c1ccncc1,4.59% (inactive)
7,CC(C)c1ncc([N+](=O)[O-])n1C,3.46% (inactive)
8,CC(C)CCC[C@@H](C)[C@H]1CC[C@H]2[C@@H]3CC[C@@H]4C[C@H](O)CC[C@]4(C)[C@H]3CC[C@]12C,1.26% (inactive)
9,Cc1ccc(S(=O)(=O)NCl)cc1,6.47% (inactive)
10,CC(/C=C/C=C(\C)C(=O)O[C@@H]1O[C@H](CO[C@@H]2O[C@H](CO)[C@@H](O)[C@H](O)[C@H]2O)[C@@H](O)[C@H](O)[C@H]1O)=C\C=C\C=C(C)\C=C\C=C(/C)C(=O)O[C@@H]1O[C@H](CO[C@@H]2O[C@H](CO)[C@@H](O)[C@H](O)[C@H]2O)[C@@H](O)[C@H](O)[C@H]1O,2.49% (inactive)
11,CCCCCCCCCCCCCCCCCC(=O)OCC(C)O (centres undefined),11% (inactive)
12,CC(C)(Oc1ccc(C2CCCc3ccccc32)cc1)C(=O)O (centres undefined),9.27% (inactive)
13,CO,1.86% (inactive)
14,O=C(O)/C=C/C(=O)Nc1ccc(S(=O)(=O)Nc2nccs2)cc1,-0.859% (inactive)
15,N[C@H](CC(=O)O)C(=O)O,8.28% (inactive)
16,CCCc1ccc(C(=O)O)cc1,-11.5% (inactive)
17,O=S(=O)(O)CC(S)CS (centres undefined),0.868% (inactive)
18,O=c1[nH]c(=O)n([C@H]2C[C@H](O)[C@@H](CO)O2)cc1/C=C/Br,-2.36% (inactive)
19,CN[C@@H]1[C@H](O[C@H]2[C@H](O[C@H]3[C@H](O)[C@@H](O)[C@H](N=C(N)N)[C@@H](O)[C@@H]3N=C(N)N)O[C@@H](C)[C@]2(O)C=O)O[C@@H](CO)[C@H](O)[C@H]1O,-0.114% (inactive)
